Activity calls are given as the source filed them. Unless noted, how the calls were made is not given here.
Columns and labels:
[1] = compounds binding Alexa647 anti-His antibody – biochemical, small-molecule microarray, 635 nm fluorescence, artefact control for SMM control protein annotation, primary screen (AID 1128); settings: higher = more signal;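 further: score merges feature fluorescence with signal-to-noise for each printed compound spot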
[2] = test system: Human papillomavirus type 1a E7 protein (residues 1-88); test: HPV1a E7 small-molecule binders, primary screen, biochemical, small-molecule microarray, residues 1-88, 635 nm (AID 1129); settings: small-molecule microarray binding, fluorescence 635 nm; higher = more signal
[3] = target: Focal adhesion kinase 1 (Homo sapiens) (UniProt Q05397); test: PTK2 protein binding on printed compound slides – biochemical, small-molecule microarray, 635/667 nm fluorescence, BSA, DTT, primary screen (AID 1130); settings: 635 nm fluorescence, higher = more signal;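 further: composite of spot emission at 667 nm and signal to noise over triplicate slides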
Sequence of Focal adhesion kinase 1 (Homo sapiens) (Q05397 whole entry, looked up): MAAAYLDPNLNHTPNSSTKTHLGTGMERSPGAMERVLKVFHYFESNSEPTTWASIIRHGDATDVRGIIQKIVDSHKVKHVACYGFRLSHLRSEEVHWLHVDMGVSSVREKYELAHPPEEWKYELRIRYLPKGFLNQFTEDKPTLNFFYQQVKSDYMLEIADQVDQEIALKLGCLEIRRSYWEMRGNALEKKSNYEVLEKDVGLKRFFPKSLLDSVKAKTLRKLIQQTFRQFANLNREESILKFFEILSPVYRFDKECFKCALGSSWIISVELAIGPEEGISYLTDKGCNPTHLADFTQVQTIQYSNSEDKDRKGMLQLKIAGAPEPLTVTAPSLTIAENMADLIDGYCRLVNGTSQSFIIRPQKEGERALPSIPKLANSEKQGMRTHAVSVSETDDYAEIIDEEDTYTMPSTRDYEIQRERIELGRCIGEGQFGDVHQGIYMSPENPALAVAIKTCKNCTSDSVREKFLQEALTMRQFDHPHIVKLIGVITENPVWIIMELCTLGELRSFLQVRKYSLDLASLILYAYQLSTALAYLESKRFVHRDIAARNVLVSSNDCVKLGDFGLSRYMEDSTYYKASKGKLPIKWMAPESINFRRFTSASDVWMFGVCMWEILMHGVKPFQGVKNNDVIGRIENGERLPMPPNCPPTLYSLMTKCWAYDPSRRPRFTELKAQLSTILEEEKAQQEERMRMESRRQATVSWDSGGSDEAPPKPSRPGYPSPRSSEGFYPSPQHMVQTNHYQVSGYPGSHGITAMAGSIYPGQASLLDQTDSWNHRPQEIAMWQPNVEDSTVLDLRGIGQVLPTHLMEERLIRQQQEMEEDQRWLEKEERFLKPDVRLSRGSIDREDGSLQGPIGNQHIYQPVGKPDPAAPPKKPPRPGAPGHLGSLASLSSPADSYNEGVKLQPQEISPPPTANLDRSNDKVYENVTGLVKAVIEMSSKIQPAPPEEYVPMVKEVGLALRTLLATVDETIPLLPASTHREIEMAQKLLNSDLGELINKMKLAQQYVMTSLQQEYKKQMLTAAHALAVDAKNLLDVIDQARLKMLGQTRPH

[4] = test system: Fibrinogen (Alexa647-labelled); test: Alexa647-fibrinogen binding to printed small molecules – biochemical, small-molecule microarray, 635/667 nm fluorescence, artefact control for SMM control-protein annotation, profiling panel (AID 1131); settings: fibrinogen-A647 binding fluorescence, higher = more signal;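 further: z-score merges 667 nm fluorescence with per-spot signal-to-noise over triplicate slides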
[5] = target: Follistatin (Homo sapiens) (UniProt P19883); test: FST protein binding to printed compounds – biochemical, small-molecule microarray, 635/667 nm fluorescence, primary screen (AID 1132); settings: 635 nm fluorescence, higher = more signal
Sequence of Follistatin (Homo sapiens) (P19883 whole entry, looked up): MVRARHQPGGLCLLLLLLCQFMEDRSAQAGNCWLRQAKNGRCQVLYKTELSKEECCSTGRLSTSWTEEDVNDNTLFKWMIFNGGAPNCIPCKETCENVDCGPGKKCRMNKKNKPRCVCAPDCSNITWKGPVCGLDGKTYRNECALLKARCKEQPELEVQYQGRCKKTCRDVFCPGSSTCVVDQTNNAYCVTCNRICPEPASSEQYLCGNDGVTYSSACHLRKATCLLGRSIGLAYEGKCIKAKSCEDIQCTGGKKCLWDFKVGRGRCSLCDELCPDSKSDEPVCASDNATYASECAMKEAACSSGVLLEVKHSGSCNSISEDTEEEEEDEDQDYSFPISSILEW

[6] = target: Fibroblast growth factor 2 (Homo sapiens) (UniProt P09038); test: basic fibroblast growth factor binding to printed compounds – biochemical, small-molecule microarray, 635/667 nm fluorescence, primary screen (AID 1133); settings: FGF2, fluorescence 635/667, higher = more signal
Sequence of Fibroblast growth factor 2 (Homo sapiens) (P09038 whole entry, looked up): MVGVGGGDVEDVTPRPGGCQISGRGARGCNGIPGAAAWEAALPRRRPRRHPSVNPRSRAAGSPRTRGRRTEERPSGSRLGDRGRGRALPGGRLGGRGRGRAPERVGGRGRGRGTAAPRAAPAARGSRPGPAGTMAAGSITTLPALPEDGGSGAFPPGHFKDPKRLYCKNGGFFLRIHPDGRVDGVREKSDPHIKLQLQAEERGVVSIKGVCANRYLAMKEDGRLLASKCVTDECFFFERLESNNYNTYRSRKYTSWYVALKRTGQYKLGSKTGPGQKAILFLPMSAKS

[7] = JC-1 mitochondrial potential readout, lung cancer cells – cell-based, A549, JC-1 fluorescence, basal, 24 h, 100 nL, profiling panel (AID 1138); settings: higher = more signal;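 further: A549 lung adenocarcinoma cells under basal conditions with no added stimulus; test concentration not given here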
Lefty1 = Lefty1 protein binding to printed compounds – biochemical, small-molecule microarray, 635/667 nm fluorescence, primary screen (AID 1139); settings: fluorescence 635/667, higher = more signal
[8] = test system: wheat germ agglutinin (Triticum aestivum), Alexa647-labelled; test: Alexa647-WGA lectin binding to printed small molecules – biochemical, small-molecule microarray, 635/667 nm fluorescence, artefact control for SMM control-protein annotation, profiling panel (AID 1140); settings: WGA-A647 binding, 635 nm fluorescence, higher = more signal;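 further: score merges 667 nm feature emission with signal to noise over triplicate slides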
[9] = target: Luciferin 4-monooxygenase (Photinus pyralis) (UniProt P08659); test: inhibition of purified Photinus pyralis luciferase – biochemical, luminescence, purified enzyme, 2006 set, primary screen (AID 1141); settings: purified firefly luciferase, SteadyGlo luminescence, 30 min; higher = more signal, called active from +8 up or from −8 down;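 further: cell-free assay with purified firefly luciferase at 100 ng per well in PBS; test concentration not given here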
Sequence of Luciferin 4-monooxygenase (Photinus pyralis) (P08659 whole entry, looked up): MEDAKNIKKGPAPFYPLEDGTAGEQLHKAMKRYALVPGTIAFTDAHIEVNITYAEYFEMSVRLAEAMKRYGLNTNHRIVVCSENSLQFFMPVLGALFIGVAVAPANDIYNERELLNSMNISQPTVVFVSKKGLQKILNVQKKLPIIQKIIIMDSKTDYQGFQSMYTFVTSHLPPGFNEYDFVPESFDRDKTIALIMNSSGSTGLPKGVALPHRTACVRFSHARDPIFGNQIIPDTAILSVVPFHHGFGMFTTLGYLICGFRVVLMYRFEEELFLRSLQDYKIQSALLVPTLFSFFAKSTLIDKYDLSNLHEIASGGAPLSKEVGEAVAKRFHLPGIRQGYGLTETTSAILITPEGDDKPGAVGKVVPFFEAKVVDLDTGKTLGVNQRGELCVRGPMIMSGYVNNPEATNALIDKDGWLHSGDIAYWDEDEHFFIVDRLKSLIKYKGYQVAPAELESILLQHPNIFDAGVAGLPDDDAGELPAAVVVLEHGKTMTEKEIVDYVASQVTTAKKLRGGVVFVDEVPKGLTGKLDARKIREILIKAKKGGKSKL

[10] = test system: Wnt5a (protein binding on small-molecule microarray); test: small molecules binding Wnt5a protein – biophysical, small-molecule microarray, 635/667 nm fluorescence, primary screen (AID 1142); settings: 635 nm fluorescence, higher = more signal;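 further: fluorescence read at 667 nm with signal to noise per printed feature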
[11] = ATP-based viability of Huh7 replicon cells – cell-based, CellTiter-Glo luminescence, basal, 48 h, cytotoxicity control for HCV replication inhibitor project, primary screen (AID 1143); settings: higher = more signal, called active from +8 up or from −8 down;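 further: Huh7 hepatoma cells carrying a hepatitis C replication reporter with no stimulus; test concentration not given here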
[12] = Pseudomonas biofilm growth suppression – PAO1 strain, BacTiter-Glo luminescence, LB-PBS, primary screen (AID 1144); settings: P. aeruginosa PAO1 biofilm, 12 h, higher = more signal
[13] = basal CRE-LacZ reporter activity in PC12 – cell-based, unstimulated, primary screen (AID 1145); settings: no forskolin, luminescence, 4.5 h, higher = more signal, called active from +8 up or from −8 down
[14] = forskolin-driven CRE-LacZ activity in PC12 – cell-based, CRE-LacZ reporter, forskolin-stimulated, primary screen (AID 1146); settings: luminescence, 4.5 h, higher = more signal, called active from +8 up or from −8 down;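 further: PC12 cells with 6xCRE LacZ reporter stimulated by forskolin 10 µM; beta-galactosidase reporter signal reflecting CREB driven transcription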
[15] = target: Streptavidin (Streptomyces avidinii) (UniProt P22629); test: compounds binding control protein streptavidin – biophysical, small-molecule microarray, 635/667 nm fluorescence, artefact control for SMM compound annotation, primary screen (AID 1147); settings: higher = more signal;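 further: signal reflects streptavidin binding to arrayed compounds as a control protein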
Sequence of Streptavidin (Streptomyces avidinii) (P22629 whole entry, looked up): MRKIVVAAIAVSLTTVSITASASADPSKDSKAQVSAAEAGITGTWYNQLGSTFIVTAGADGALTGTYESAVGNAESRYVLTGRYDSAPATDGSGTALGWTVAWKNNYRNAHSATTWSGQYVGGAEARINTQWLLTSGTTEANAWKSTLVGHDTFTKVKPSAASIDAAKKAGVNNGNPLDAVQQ

[16] = probe aInhba binding on compound microarray – biochemical, small-molecule microarray, 635/667 nm fluorescence, primary screen (AID 1148); settings: higher = more signal;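 further: score merges 667nm spot fluorescence with signal-to-noise for antibody binding to printed compounds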
Torsin-1A (Homo sapiens) [17] = target: Torsin-1A (Homo sapiens) (UniProt O14656); test: TOR1A wild-type binding on microarray – cell lysate, small-molecule microarray, lysate, 635/667 nm, primary screen (AID 1149); settings: COS7 hTOR1A-WT lysate, 635 nm fluorescence, higher = more signal
Sequence of Torsin-1A (Homo sapiens) (O14656 whole entry, looked up): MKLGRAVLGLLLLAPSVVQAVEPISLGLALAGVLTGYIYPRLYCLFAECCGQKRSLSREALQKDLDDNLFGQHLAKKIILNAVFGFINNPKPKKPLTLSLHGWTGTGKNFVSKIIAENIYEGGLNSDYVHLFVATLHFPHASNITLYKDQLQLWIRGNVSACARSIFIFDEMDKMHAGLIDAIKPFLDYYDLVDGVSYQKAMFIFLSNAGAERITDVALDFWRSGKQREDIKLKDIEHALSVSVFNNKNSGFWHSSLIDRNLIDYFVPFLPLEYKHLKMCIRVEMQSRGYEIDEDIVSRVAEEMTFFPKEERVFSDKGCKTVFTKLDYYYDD

Torsin-1A (Homo sapiens) [18] = target: Torsin-1A (Homo sapiens) (UniProt O14656); test: torsin A mutant lysate binding on microarrays – cell lysate, small-molecule microarray, COS7 lysate, 635/667 nm fluorescence, primary screen (AID 1150); settings: COS7 hTOR1A mutant lysate, 635 nm fluorescence, higher = more signal;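 further: score pools 667 nm emission and signal to noise measuring lysate protein binding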
[19] = test system: Sonic hedgehog protein (Shh); test: Sonic hedgehog microarray binding compounds – biochemical, small-molecule microarray, 635/667 nm fluorescence, primary screen (AID 1151); settings: 635 nm fluorescence, higher = more signal;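 further: Shh protein binding to compounds spotted on small-molecule microarray slides; score combines spot fluorescence intensity with signal-to-noise across triplicate slides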

Row | Structure (SMILES) | composite z-score [1] | composite z-score [2] | composite z-score [3] | composite z-score [4] | composite z-score [5] | composite z-score [6] | z-score [7] | composite z-score (Lefty1) | composite z-score [8] | z-score [9] | composite z-score [10] | z-score [11] | z-score [12] | z-score [13] | z-score [14] | composite z-score [15] | composite z-score [16] | composite z-score (Torsin-1A (Homo sapiens) [17]) | composite z-score (Torsin-1A (Homo sapiens) [18]) | composite z-score [19]
1 | COc1ccc([Si](C)(C)[C@@H]2[C@@H](CCO)O[C@]3(C(=O)N(Cc4cccc(N(C=O)c5ccccc5)c4)c4ccccc43)[C@H]2C)cc1 | 1.25 | 1.04 | 0.228 | 0.508 | 1.18 | 0.598 | -0.0337 | 0.127 | 0.893 | 0.505 (inactive) | -0.0398 | -7.17 (inactive) | 0.465 (inactive) | 7.39 (inactive) | -0.671 (inactive) | 0.156 | 0.0543 | 0.0905 | -0.004 | 0.98
2 | COCCOC(=O)N1C(=O)[C@@]2(c3cc(C#CC4=CCCCC4)ccc31)[C@H](c1ccc(OCCO)cc1)N1[C@H](c3ccccc3)[C@H](c3ccccc3)OC(=O)[C@H]1[C@@H]2C(=O)Nc1nc2ccccc2s1 | 0.317 | 1.18 | 0.358 | 0.929 | 1.19 | 0.571 | -2.19 | 0.982 | 0.53 | -2.79 (inactive) | 0.329 | -3.52 (inactive) | -2.45 (inactive) | -1.16 (inactive) | -0.482 (inactive) | 1.27 | -0.0178 | -0.0779 | 0.394 | 0.911
3 | CN(C)CCCCNC(=O)[C@@H]1C[C@@H]2C(=O)N[C@@H](CCCCN)C(=O)N2[C@@H]1c1cccc(OCCO)c1 | 0.117 | -0.229 | -0.815 | -0.581 | -0.029 | 0.554 | -0.872 | -0.382 | -0.13 | 0.654 (inactive) | -0.157 | 0.0925 (inactive) | -0.703 (inactive) | -0.805 (inactive) | -0.325 (inactive) | -0.521 | 0.245 | -1.37 | -2.02 | 0.985

Source: PubChem BioAssay
